Assay outcomes from PubChem.
Sampled rows, rich in hits. Any-hit rate of the full collection: about 3.5%.
UGM FP inh: M. tuberculosis UGM enzyme inhibitors, primary screen, biochemical, fluorescence polarization, single point | UDP-galactopyranose mutase (Mycobacterium tuberculosis (strain ATCC 25618 / H37Rv)), … | purified UGM, fluorescence polarization probe displacement | inhibition, % at 10 µM | hit rate 0.06% among 320,000 | AID 504406, 2011; in the data active = inhibition above about 10%, passing the limit was not always enough
FBA Mtb inh: Mtb FBA enzyme inhibitors, primary screen, biochemical, fluorescence, strain H37Rv; purified M. tuberculosis FBA, fluorescence read-out; inhibition, % at 1 µM; hit rate 2.3% among 360,000; AID 588726, 2011; in the data active = inhibition above about 27%;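 also: 0% = vehicle and 100% = reference inhibitor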
GDH-TPI inh: GDH-TPI coupling enzyme inhibitors, primary screen, artefact control for M. tuberculosis FBA inhibitor project, biochemical, absorbance, full deck; inhibition, % at 4.8 µM; GDH-TPI coupled enzyme counterscreen, NADH absorbance; hit rate 1.2% among 360,000; in the data active = inhibition above about 30%;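 also: 0% = DMSO wells and 100% = wells lacking the enzyme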
Rv3671c inh: Rv3671c serine protease inhibitors, primary screen, biochemical, fluorescence polarization, M. tuberculosis H37Rv | P9WHR9 | inhibition, % at 5.96 µM | hit rate 0.048% among 320,000; in the data active = inhibition above about 38%;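 also: extracellular domain of Rv3671c used as enzyme; 0% = enzyme with DMSO and 100% = no enzyme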
Target sequence (P9WHR9 whole entry, looked up, the tested form may be a part): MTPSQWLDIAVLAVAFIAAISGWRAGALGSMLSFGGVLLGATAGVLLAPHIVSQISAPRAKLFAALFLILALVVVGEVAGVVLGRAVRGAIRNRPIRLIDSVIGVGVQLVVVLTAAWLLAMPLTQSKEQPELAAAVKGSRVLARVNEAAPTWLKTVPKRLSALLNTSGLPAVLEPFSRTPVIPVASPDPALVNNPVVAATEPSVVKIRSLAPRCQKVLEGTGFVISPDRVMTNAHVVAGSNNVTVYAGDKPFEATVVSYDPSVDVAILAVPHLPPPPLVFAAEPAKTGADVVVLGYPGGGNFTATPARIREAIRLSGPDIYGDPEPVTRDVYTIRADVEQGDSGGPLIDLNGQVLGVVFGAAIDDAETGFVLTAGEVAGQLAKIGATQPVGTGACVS
* = called active by the depositor.

For Cn1cc(/C=C(\NC(=O)c2ccccc2)C(=O)NCCCn2ccnc2)c2ccccc21 the results were FBA Mtb inh -2.4 and GDH-TPI inh 44.2*.
Screening Cc1cc(NC(=O)c2cc(F)c(F)cc2Cl)no1 returned UGM FP inh 0.7, FBA Mtb inh -3.1, GDH-TPI inh -4.8 and Rv3671c inh -7.2.
Screening O=C(c1ccc2c(c1)OCO2)N1CCN(S(=O)(=O)c2ccc(Cl)cc2)CC1 returned UGM FP inh 1.3, FBA Mtb inh 11.2, GDH-TPI inh 1.5 and Rv3671c inh -10.2.
CCn1c(-c2ccco2)nc2ccccc21 was read as UGM FP inh 1.7, FBA Mtb inh 16.5, GDH-TPI inh -10.2 and Rv3671c inh -1.8.
CCNc1nc(N)c(C(=C(C#N)C#N)c2ccccc2)s1 was read as UGM FP inh 4.0, FBA Mtb inh 166.6*, GDH-TPI inh 23.4 and Rv3671c inh -5.4.
Screening CC1OC(Oc2ccc3ccc(=O)oc3c2-c2c(O)ccc3cc(Oc4ccc5ccc(=O)oc5c4)c(=O)oc23)C(O)C(O)C1O (stereo unspecified) returned UGM FP inh 2.9, FBA Mtb inh 2.6, GDH-TPI inh 45.3* and Rv3671c inh -0.6.
`COc1ccc(/C=C(/NC(=O)c2ccccc2)C(=O)N/N=C/c2ccncc2)cc1` gave UGM FP inh 2.7, FBA Mtb inh 2.3, GDH-TPI inh 35.0* and Rv3671c inh -4.3.
For O=C(CNC(=O)c1ccccc1F)N/N=C\C=C\c1ccccc1 the results were UGM FP inh -3.0, FBA Mtb inh -2.0, GDH-TPI inh 18.4 and Rv3671c inh 5.1.
For COc1ccc(CN(C)CC(O)COc2ccc(C(=O)c3ccccc3)cc2)c(OC)c1OC (stereo unspecified) the results were UGM FP inh 2.0, FBA Mtb inh 0.4, GDH-TPI inh 9.7 and Rv3671c inh 1.9.
For CC(NC(=O)Cc1ccc(S(=O)(=O)N2CCOCC2)s1)c1ccc(Cl)c(Cl)c1 (stereo unspecified) the results were UGM FP inh -0.1, FBA Mtb inh 0.5, GDH-TPI inh 2.1 and Rv3671c inh -7.1.
`CCc1ccc(/C=N/n2c(C)cc(C)c(C#N)c2=O)cc1` gave UGM FP inh 1.7, FBA Mtb inh 3.2, GDH-TPI inh 24.4 and Rv3671c inh -4.2.
Screening COc1ccccc1N1CCN(CCCN=C2CC(=O)N(C)C(=O)N2C)CC1 returned FBA Mtb inh -1.2, GDH-TPI inh -5.3 and Rv3671c inh -10.5.
COc1ccc(NC(=O)C2(C)Cc3c(-c4cccc(C(N)=O)c4)ccnc3O2)cn1 (stereo unspecified) was read as FBA Mtb inh -1.4 and GDH-TPI inh -5.3.
`CCN(CC)c1ccc(/C=N\NC(N)=O)cc1` gave UGM FP inh 1.0, FBA Mtb inh 26.3, GDH-TPI inh 48.1* and Rv3671c inh -1.9.
Screening O=c1[nH]c(=O)n(Cc2ccco2)c(O)c1C=NCc1cccs1 returned UGM FP inh -0.1, FBA Mtb inh 0.3, GDH-TPI inh 7.9 and Rv3671c inh 2.5.
For CCC(=O)Nc1nc2n(n1)C(c1ccc(OC)cc1)C=C(c1ccccc1)N2 (stereo unspecified) the results were UGM FP inh 1.5 and Rv3671c inh 10.8.
For CONC(=O)c1ccc(-c2cccc3nccn23)cc1 the results were FBA Mtb inh 3.4 and GDH-TPI inh 3.5.
Screening COc1ccc(-c2nc(C#N)c(N3CCCCCC3)o2)cc1OC returned UGM FP inh -0.3, FBA Mtb inh active, GDH-TPI inh 31.4* and Rv3671c inh 2.3.
`CCOc1ccc(/C=N/N2C(=O)C(CC(=O)Nc3ccc(F)cc3F)SC2=NC)cc1OC` (stereo unspecified) gave UGM FP inh -0.9, FBA Mtb inh -1.3, GDH-TPI inh 22.6 and Rv3671c inh -11.5.
For CC(=O)Oc1cc2oc(=O)c3c(c2cc1Cl)CCC3 the results were UGM FP inh 0.2, FBA Mtb inh active, GDH-TPI inh 7.9 and Rv3671c inh -2.2.
Screening CCOC(=O)c1c(-c2ccccc2)oc2ccc(OCC(=O)NNC(=O)CCC(=O)O)cc12 returned UGM FP inh -0.7, FBA Mtb inh 122.3* and GDH-TPI inh 7.6.
`CCC1(c2ccc(F)cc2)NC(=O)N(CC(=O)Nc2cc(C)on2)C1=O` (stereo unspecified) gave FBA Mtb inh -0.9, GDH-TPI inh -4.7 and Rv3671c inh -5.2.
`COc1cc2c(cc1OC)[C@@H](NC(=O)CCc1ccccc1)[C@H](OCc1ccccc1)C2` gave FBA Mtb inh -1.1 and GDH-TPI inh 4.5.
For COc1ccc(OC)c(S(=O)(=O)NC(=O)C2(C)CCN2C(=O)CC2CCCC2)c1 (stereo unspecified) the results were FBA Mtb inh 3.4 and GDH-TPI inh 13.3.
Screening COCCNC(=O)c1ccc2c3n(nc2c1)-c1ccc(C)cc1CO3 returned UGM FP inh 3.4, FBA Mtb inh 48.8*, GDH-TPI inh 26.9 and Rv3671c inh -3.5.
`Cc1cc(O)cc(O)c1/C=N/NC(=O)c1ccc2c(c1)OCCO2` gave FBA Mtb inh 6.8 and GDH-TPI inh 44.2*.
For COc1ccc(/C=C(\NC(=O)c2ccc(OC)cc2)C(=O)Nc2ccccc2C(=O)O)cc1 the results were UGM FP inh -0.6, FBA Mtb inh -4.6, GDH-TPI inh 30.9* and Rv3671c inh -3.0.
For Cc1[nH]ccc2c1[nH]c1cc(=O)ccc12 the results were UGM FP inh -0.9, FBA Mtb inh 166.8*, GDH-TPI inh 6.7 and Rv3671c inh -5.7.
For CCCN(CCC)CCCNC(=O)c1cc2cc3ccc(OC)cc3nc2o1 the results were UGM FP inh 0.1, FBA Mtb inh active, GDH-TPI inh 31.6* and Rv3671c inh 1.0.
For Oc1ccc(-c2nc3cnccn3c2Nc2ccc3c(c2)OCCO3)cc1 the results were UGM FP inh 4.5, FBA Mtb inh 0.1, GDH-TPI inh 23.4 and Rv3671c inh 2.1.
`C=CCn1c(NC(=O)c2ccco2)nc2ccccc21` gave UGM FP inh 2.7, FBA Mtb inh -0.3, GDH-TPI inh 34.7* and Rv3671c inh 2.6.
`c1ccc(-c2cc(-c3ccccc3)n3ncnc3n2)cc1` gave UGM FP inh -1.1, FBA Mtb inh 23.2, GDH-TPI inh 3.8 and Rv3671c inh 0.9.
Screening Cc1noc(C)c1NC(=O)Nc1ccc2c(c1)C(=O)N([C@H](C)CO)C[C@H](C)[C@@H](CN(C)S(=O)(=O)c1ccccc1)O2 returned UGM FP inh -3.8, FBA Mtb inh 1.2, GDH-TPI inh -6.7 and Rv3671c inh 0.5.
`O=C(N/N=C/C(Cl)=C\c1ccccc1)c1cnccn1` gave UGM FP inh 0.5, FBA Mtb inh 4.4, GDH-TPI inh 66.4* and Rv3671c inh 7.2.
CCOC(=O)c1cc2c(ccc3ccccc32)oc1=O was read as UGM FP inh 1.5, FBA Mtb inh active, GDH-TPI inh 6.7 and Rv3671c inh -6.9.
